G9a inh = G9a (human) methyltransferase inhibition | Q96KQ7 | G9a H3K9 monomethylation, AlphaScreen, 2 h | Potency, µM (highest dose often 102 µM), without a hit: at the highest dose activity, negative = inhibition, most hits filed as inhibitors | hit rate 8.8% among 350,000; further: on the % scale 0 is the no-effect control and ±100 the full control effect; nearly all actives have a fitted effect of over 75% in size
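Chemiluminescent proximity detection of H3K9 monomethylation, read after 10 min bead incubation in the dark. Reaction: 20 nM G9a, 500 nM biotin-H3K9 peptide, 20 uM SAM cofactor, 2 h, room temperature, following 15 min enzyme-compound preincubation.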
ALOX12 inh = inhibitors of human 12S-lipoxygenase ALOX12; purified 12hLO, xylenol orange hydroperoxide absorbance; Potency, µM (top dose mostly 108 µM), for the others: top-dose activity change, negative = inhibition, hits mostly inhibitors; P18054; hit rate 1.1% among 580,000; further: on the % scale 0 is the no-effect control and ±100 the full control effect
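Hydroperoxide product was detected by ferrous iron/xylenol orange as the 573 to 405 nm absorbance ratio. Arachidonic acid at 40 uM (final) was turned over for 30 min at room temperature by 150 nM human 12hLO, pH 7.0 Hepes buffer, after 15 min compound preincubation.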
JMJD2A Tudor inh = JMJD2A Tudor domain (human) inhibition | AlphaScreen JMJD2A-Tudor / H3K4me3 peptide binding | AID 504339 | hit rate 4.4% among 390,000 | O75164 | Potency, µM (highest dose often 114 µM), inactives show top-dose activity change, negative = inhibition, usual class: inhibitors; further: on the % scale 0 is the no-effect control and ±100 the full control effect; nearly all actives have a fitted effect of over 50% in size
BAZ2B inh = inhibitors of human BAZ2B bromodomain; Q9UIF8; AlphaScreen BAZ2B-H3K14Ac peptide displacement; Potency, µM (top dose mostly 114 µM), for the others: at the highest dose activity change, negative = inhibition, hits mostly inhibitors; hit rate 4.4% among 360,000; AID 504333; further: on the % scale 0 is the no-effect control and ±100 the full control effect; nearly all actives have a fitted effect of over 60% in size
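AlphaScreen displacement: compounds (up to 110uM) incubated 30 min at room temperature with a preformed 50 nM BAZ2B/50 nM biotinylated H3K14Ac peptide complex in PBS pH 7.4 with Tween-20. Donor and acceptor beads at 10 ug/mL final added, 20 min light-protected before reading.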
PLK1 PBD block = blocks phosphopeptide binding to human PLK1 polo-box domain | hit rate 2.8% among 360,000 | Plk1 PBD binding of FITC phosphopeptide, fluorescence polarization | AID 720504 | Potency, µM, without a hit: max response, negative = inhibition, hits mostly inhibitors; further: series mostly up to about 57 µM; on the % scale 0 is the no-effect control and ±100 the full control effect; nearly all actives have a fitted effect of over 65% in size
HP1b binding inh = blocks HP1-beta chromodomain binding to methylated histone tails. AlphaScreen HP1-beta / biotin-H3K9me3 peptide binding. Potency, µM (top dose mostly 114 µM), for the others: at the top dose activity change, negative = inhibition, most hits filed as inhibitors. hit rate 0.56% among 390,000. AID 540317; further: nearly all actives have a fitted effect of over 70% in size
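Compound inhibition of the preformed complex between 50 nM HP1-beta and 50 nM biotinylated H3K9me3 peptide was read by AlphaScreen. Buffer was PBS pH 7.4 with 0.01% Tween-20. Incubations ran 30 min at room temperature, with 10 ug/mL donor/acceptor beads.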
Starred values were filed as active, the others as inactive; ? = inconclusive; · = no result given; [ ] = another dose, or the depositor's remark. In the library only some 9% were active in any assay of this set; here they are far more common. The call rests on the fitted dose curve; in most records, active means well fitted curve in the direction sought with a large enough effect; inconclusive means small, poorly fitted or top-dose-only effect, or another doubt; inactive means no such curve, though single readings can be large; an effect the other way counts as inactive or inconclusive. Potency means the concentration at half of the fitted maximal effect.

SMILES | G9a inh | ALOX12 inh | JMJD2A Tudor inh | BAZ2B inh | PLK1 PBD block | HP1b binding inh
N#Cc1nc(/C=C/c2cccs2)oc1NC1CC1 | · | 25µM* | · | · | · | ·
CCCC(c1nnnn1Cc1ccco1)N1CCN(c2ccccc2)CC1 (stereo not given) | ? | -5% | -16% | 56µM* | -15% | 16%
Cc1ccc(-n2c3nc(=O)[nH]c(=O)c-3cc3cc([N+](=O)[O-])ccc32)cc1 | ? | -23% | -18% | 0% | 17µM* | -1%
Cc1nc(S(=O)(=O)N2CCC(C)CC2)c(C#N)c(C)c1Cl | · | 59% | · | · | · | ·
N#CC1=C2C=CC=CN2CC1=O | 4µM* | ? | 8.9µM* | 50µM* | -8% | -23%
CCc1cccc(NC(=S)Nc2cccc3ccccc23)c1 | -60% | 45µM* | -15% | -36% | -17% | -9%
CCN1CCN(CCC(=O)Nc2cc(C)ccc2C)CC1 | 5% | 10% | -10% | -1% | -8% | 32%
Cc1ccc(S(=O)(=O)/N=C2\CN(C)C(=O)N2C)cc1 | 20% | -20% | -9% | 3% | -13% | 32%
CCc1ncc(CN2CCCC(C(=O)Nc3cccc(-c4ccc(F)cc4)c3)C2)cn1 (stereo not given) | 17% | ? | -14% | -22% | 1% | 5%
COc1ccc(NC(=O)Cn2nnc(C(=O)NCc3cccs3)c2N)c(OC)c1 | 0%[59 µM] | -15% | 22µM* | -16% | 24µM* | -19%
CCn1nnnc1NC(=O)c1cc(OC)c(OC)c(OC)c1 | 2% | 0% | 79µM* | -18% | 27µM* | 8%
Cc1cc(NC(=O)COC(=O)C(Cc2ccccc2)NC(=O)c2ccco2)no1 (stereo not given) | -1%[59 µM] | 0% | 4% | · | -1% | 32%
CC(C)OCCCNC(=O)Cn1c(-c2cccs2)cc2cc(F)ccc21 | 7%[59 µM] | -16% | 2% | -4% | · | 62%
COc1ccc(C(=O)N2CCC3(CC2)NC(=O)N(Cc2ccc(F)cc2)C3=O)cc1F | · | -11% | · | · | · | ·
CC1(C(=O)CSc2n[nH]c(-c3ccccc3Cl)n2)CCC(=O)O1 (stereo not given) | 10µM* | · | · | ? | · | ·
CC1=C(C(=O)OCC2CCCO2)C(c2ccc(C)o2)C2=C(CC(c3ccc(F)cc3)CC2=O)N1 (stereo not given) | 0%[12.7 µM] | · | -30% | -10% | -2% | 10%
Cc1ccc(N2C(=O)[C@@H]3[C@H](C2=O)C2c4ccccc4C=CN2[C@@H]3C(=O)c2ccco2)cc1 (stereo not given in full) | 3.2µM* | ? | ? | ? | ? | ?
CCN1CCc2c(sc(NC(=S)NC(=O)c3ccco3)c2C(N)=O)C1 | 20µM* | 0% | ? | -34% | 24µM* | ?
COc1cccc(NC(=O)CN2C(=O)NC3(CCCc4ccccc43)C2=O)c1 (stereo not given) | 10µM* | ? | -1% | -4% | 1% | 39%
Cc1ccc2[nH]c3nc(NN)nnc3c2c1 | · | ? | 50µM* | 3.5µM* | -12% | 38%
CCCCNS(=O)(=O)c1ccc2nc(SCC(=O)Nc3ccccc3Cl)[nH]c2c1 | -22% | ? | ? | -1% | -10% | 14%
S=C(NCc1cccc(Cl)c1)NCc1ccco1 | · | ? | -25% | -30% | ? | 0%
CCC(=O)Nc1ccc(C2C(=O)c3ccccc3C2=O)cc1 | 34%[0.501 µM] | ? | ? | ? | 24µM* | ?
CCN(c1ccccc1)S(=O)(=O)c1csc(C(N)=O)c1 | 8% | 0% | ? | -9% | 27µM* | -2%
CCOc1ccc(C2/C(=C(\O)c3ccc4c(c3)OCCO4)C(=O)C(=O)N2Cc2cccnc2)cc1OCC (stereo not given) | · | -18% | -24% | 50µM* | -19% | -8%

Compound activity deposited in PubChem by National Center for Advancing Translational Sciences (NCATS).
